Source: PubChem BioAssay (NCI)
This is part of a sample that, as a whole, favours compounds with a hit. Of some 83,000 tested, about 20% had one in any assay.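 Plates (96-well) were seeded with cells, treated with compound at one concentration, and incubated for 48 hours before percent growth was determined.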 Values without a mark were called inactive. Active and inactive are the calls of the source. Rule for the calls: active = growth percent below 10; inactive = the rest.

tested on: UACC-257 melanoma; experiment: NCI-60 one-dose screen, 48 h (100 = growth as untreated, 0 = no growth, -100 = all killed); conditions: 10 µM

Compound	growth
COc1ccc2oc(=O)cc(C(c3ccc[nH]3)c3ccc[nH]3)c2c1	32.5%
CCCN(CCC)CCCNC(=O)c1cc2c(-c3ccc(OC)c(OC)c3)nn(C)c2s1	7.46% (active)
N#Cc1c(-c2ccccc2)nc(SCC(=O)N2CCOCC2)[nH]c1=O	97%
COc1ccc(NC(=O)c2sc3nc4c(cc3c2N)C(O)CCC4)cc1 (stereo not drawn)	97.4%
COc1cccc2c1O/C(=C\c1ccc([N+](=O)[O-])s1)C2=O	65.2%
N#Cc1cnc2ccc(NCc3cnc[nH]3)cc2c1Nc1ccc(F)c(Cl)c1	84.3%
O=C1/C(=C/c2ccc(O)cc2)Oc2ccc(Cl)cc21	79%
Cc1ccc([P+](Cc2ccccc2)(c2ccccc2)c2ccccc2)cc1	-28.6% (active)
CCOC(=O)c1c(C)n(-c2ccc(Cl)cc2)c2ccc(OC(=O)/C=C/c3ccccc3)cc12	84.2%
O=C(O)CCCN1C(=O)NC2(C1=O)c1ccccc1-c1ccccc12	91.2%
Cc1cc(C)c2nc(C)c(C)[n+]([O-])c2c1	84.8%
CCOC(=O)c1sc(Nc2ncccn2)nc1-c1ccccn1	100%
COc1ccc(-c2[nH]ncc2/C=C/c2cc(C(F)(F)F)[nH]c(=O)n2)cc1	98.3%
COc1ccc(-c2nc(-c3nc4ccc(C)cc4[nH]3)c3ccccn23)cc1	57.6%
CC(Oc1ccc(Cl)cc1)c1ccccc1 (stereo not drawn)	98.9%
CCCCCCCCCCN=C(c1ccc(N(C)C)cc1)c1ccc(N(C)C)cc1	28.3%
c1ccc(COCC[P+](c2ccccc2)(c2ccccc2)c2ccccc2)cc1	-22.7% (active)
COCCOC(=O)NC(=O)Nc1ccc(/C(=N/O)c2ccc(Cl)cc2)cc1	71.6%
O=C(O)c1ccc(CNc2ccc(C(=O)CCl)cc2)cc1	75%

Compound	growth
CC(C)C[C@H](NC(=O)CCn1ccc2ccccc2c1=O)B(O)O	34.5%
COc1cc(CSc2nc3ccc(Cl)cc3c(=O)n2Cc2ccccc2)cc(OC)c1OC	46.5%
c1ccc(CNc2nc(Nc3ccc(-c4nc5ccccc5[nH]4)cc3)c3cn[nH]c3n2)cc1	-33.3% (active)
CCCCCCCCCCCC(=O)NCCCN(C)C	94.7%
CCCc1c(C)nc2scc(-c3ccc(Cl)cc3)n2c1=O	110%
COc1ccc(/C=C2\SC(=S)N(CCCN3CCOCC3)C2=O)c(OC)c1	102%
CCCCN(CCCC)c1ccc(C(=NC(C)CCCN(CC)CC)c2ccc(N(C)C)cc2)cc1 (stereo not drawn)	-70.6% (active)
CCN(CC)CCOC(=O)c1ccc(N=Nc2ccc(O)c(OC)c2)cc1	96.5%
CCc1ccc(-c2nnc(COc3ccc(-c4nc5ccc(C)cc5[nH]4)cc3OC)o2)cc1	95.7%
COc1cc(-c2nc3ccc(C)cc3[nH]2)ccc1OCc1nnc(-c2ccc(CC(C)C)cc2)o1	96.8%
O=C(Nc1cccc(F)c1)Nc1cccc(Cl)c1	87.7%
CCCCOCCOCCOCc1cc2c(cc1Br)OCO2	101%
CC(C)(C)c1ccc(OCCCCCCN2CCNCC2)cc1	93.6%
O/N=C1\CCC2CCCCC2C1 (stereo not drawn)	107%
O=c1cc(CSc2nnc(-c3ccccc3)n2-c2ccc(F)cc2)c2ccc3ccccc3c2o1	103%
CC(C)C[C@H](NC(=O)Cn1ccc2ccccc2c1=O)B(O)O	42.1%
COc1ccc(-c2nc(-c3nc4ccc(OC)cc4[nH]3)c3ccccn23)cc1	92.9%
CCn1nc(-c2ccccn2)c2cccnc2c1=S	35.8%
CNC(=O)c1cc(Oc2ccc(NC(=O)Nc3ccc(Cl)c(OC(C)C)c3)c(F)c2)ccn1	26.9%
